Reference: publication PMC11024108

Experiments:
Histone H2B type 1-L = Histone H2B type 1-L (UniProt Q99880); test: cross-link between two proteins; cross-linking mass spectrometry
Histone H2B type 1-M = Histone H2B type 1-M (UniProt Q99879); test: as above
Histone H1.2 = Histone H1.2 (UniProt P16403); test: as above
[1] = molecular target: Large ribosomal subunit protein eL20 (UniProt Q02543); test: as above
[2] = molecular target: T1, Serine/arginine-rich splicing factor 7 (UniProt Q16629); test: as above
T1 sequence: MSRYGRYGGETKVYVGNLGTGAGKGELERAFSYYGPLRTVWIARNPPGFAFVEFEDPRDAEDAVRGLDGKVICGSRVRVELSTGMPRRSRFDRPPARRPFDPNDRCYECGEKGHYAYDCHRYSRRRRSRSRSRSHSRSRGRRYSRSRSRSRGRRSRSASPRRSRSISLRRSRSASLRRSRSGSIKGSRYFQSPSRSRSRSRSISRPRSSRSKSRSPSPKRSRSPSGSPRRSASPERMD

[3] = molecular target: Small ribosomal subunit protein eS8 (UniProt P62241); test: as above
[4] = molecular target: Large ribosomal subunit protein eL24 (UniProt Q8BP67); test: as above
[5] = molecular target: Actin-related protein 2/3 complex subunit 2 (UniProt Q9CVB6); test: as above
[6] = molecular target: Actin-related protein 2/3 complex subunit 3 (UniProt Q9JM76); test: as above
[7] = molecular target: Large ribosomal subunit protein bL17m (UniProt Q9NRX2); test: as above
[8] = molecular target: Large ribosomal subunit protein eL24 (UniProt P83731); test: as above
[9] = molecular target: Large ribosomal subunit protein eL30 (UniProt P62888); test: as above
Actin, cytoplasmic 2 = Actin, cytoplasmic 2 (UniProt P63261); test: as above
Epsin-1 = Epsin-1 (UniProt Q9Y6I3); test: as above
[10] = molecular target: Ubiquitin-like protein NEDD8 (UniProt Q15843); test: as above
[11] = molecular target: Large ribosomal subunit protein eL42 (UniProt P83881); test: as above
Histone H2A type 1-J = Histone H2A type 1-J (UniProt Q99878); test: as above
[12] = molecular target: Large ribosomal subunit protein uL22 (UniProt Q9CPR4); test: as above
[13] = molecular target: AP-2 complex subunit beta (UniProt P63010); test: as above
[14] = molecular target: AP-1 complex subunit beta-1 (UniProt Q10567); test: cross-link between two proteins; co-fractionation; cross-linking mass spectrometry
Beta-synuclein = Beta-synuclein (UniProt Q91ZZ3); test: cross-link between two proteins; cross-linking mass spectrometry
[15] = molecular target: Large ribosomal subunit protein eL27 (UniProt P61353); test: as above
[16] = molecular target: AP-2 complex subunit beta (UniProt Q9DBG3); test: as above
[17] = molecular target: Actin-related protein 2/3 complex subunit 5 (UniProt Q9CPW4); test: as above
[18] = molecular target: Actin-related protein 2/3 complex subunit 5-like protein (UniProt Q9D898); test: as above
[19] = molecular target: Large ribosomal subunit protein mL53 (UniProt Q96EL3); test: as above

AP-2 complex subunit sigma, P53680, sequence (P53680 whole entry, one chain of several): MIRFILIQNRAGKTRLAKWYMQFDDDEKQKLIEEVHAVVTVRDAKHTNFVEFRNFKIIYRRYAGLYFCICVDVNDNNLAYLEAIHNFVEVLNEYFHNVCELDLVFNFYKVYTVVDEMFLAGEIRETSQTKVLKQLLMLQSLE
AP-2 complex subunit sigma, P62743, sequence (P62743 whole entry, one chain of several): as the sequence (P53680 whole entry, one chain of several) above
AP-2 complex subunit beta (UniProt Q9DBG3), sequence (Q9DBG3 whole entry, one chain of several): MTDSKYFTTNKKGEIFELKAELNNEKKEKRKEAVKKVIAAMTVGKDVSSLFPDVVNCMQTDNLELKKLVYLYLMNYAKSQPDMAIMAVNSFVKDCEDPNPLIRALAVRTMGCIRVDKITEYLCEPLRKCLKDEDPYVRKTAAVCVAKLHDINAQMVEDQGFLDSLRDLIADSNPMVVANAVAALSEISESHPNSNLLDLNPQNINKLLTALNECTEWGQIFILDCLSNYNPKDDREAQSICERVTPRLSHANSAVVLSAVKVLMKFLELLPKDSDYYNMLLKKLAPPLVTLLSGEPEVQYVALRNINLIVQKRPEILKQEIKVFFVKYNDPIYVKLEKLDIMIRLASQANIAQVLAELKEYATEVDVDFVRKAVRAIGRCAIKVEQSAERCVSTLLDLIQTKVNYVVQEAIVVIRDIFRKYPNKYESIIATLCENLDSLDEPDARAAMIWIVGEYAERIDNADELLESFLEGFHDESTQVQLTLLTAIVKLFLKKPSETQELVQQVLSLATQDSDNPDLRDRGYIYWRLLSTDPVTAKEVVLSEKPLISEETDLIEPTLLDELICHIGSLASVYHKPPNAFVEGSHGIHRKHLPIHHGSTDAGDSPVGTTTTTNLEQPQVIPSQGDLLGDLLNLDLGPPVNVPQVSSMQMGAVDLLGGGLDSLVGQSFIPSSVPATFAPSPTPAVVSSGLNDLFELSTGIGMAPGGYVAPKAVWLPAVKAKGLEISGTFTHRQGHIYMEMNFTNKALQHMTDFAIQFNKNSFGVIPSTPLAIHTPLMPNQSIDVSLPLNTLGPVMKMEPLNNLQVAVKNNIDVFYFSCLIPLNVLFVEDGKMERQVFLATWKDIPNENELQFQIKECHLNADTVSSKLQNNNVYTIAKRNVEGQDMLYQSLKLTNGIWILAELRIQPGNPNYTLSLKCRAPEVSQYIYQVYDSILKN
AP-2 complex subunit beta (UniProt P63010), sequence (P63010 whole entry, one chain of several): as the sequence (Q9DBG3 whole entry, one chain of several) above, with T612A counted along it
AP-1 complex subunit beta-1, sequence (Q10567 whole entry, one chain of several): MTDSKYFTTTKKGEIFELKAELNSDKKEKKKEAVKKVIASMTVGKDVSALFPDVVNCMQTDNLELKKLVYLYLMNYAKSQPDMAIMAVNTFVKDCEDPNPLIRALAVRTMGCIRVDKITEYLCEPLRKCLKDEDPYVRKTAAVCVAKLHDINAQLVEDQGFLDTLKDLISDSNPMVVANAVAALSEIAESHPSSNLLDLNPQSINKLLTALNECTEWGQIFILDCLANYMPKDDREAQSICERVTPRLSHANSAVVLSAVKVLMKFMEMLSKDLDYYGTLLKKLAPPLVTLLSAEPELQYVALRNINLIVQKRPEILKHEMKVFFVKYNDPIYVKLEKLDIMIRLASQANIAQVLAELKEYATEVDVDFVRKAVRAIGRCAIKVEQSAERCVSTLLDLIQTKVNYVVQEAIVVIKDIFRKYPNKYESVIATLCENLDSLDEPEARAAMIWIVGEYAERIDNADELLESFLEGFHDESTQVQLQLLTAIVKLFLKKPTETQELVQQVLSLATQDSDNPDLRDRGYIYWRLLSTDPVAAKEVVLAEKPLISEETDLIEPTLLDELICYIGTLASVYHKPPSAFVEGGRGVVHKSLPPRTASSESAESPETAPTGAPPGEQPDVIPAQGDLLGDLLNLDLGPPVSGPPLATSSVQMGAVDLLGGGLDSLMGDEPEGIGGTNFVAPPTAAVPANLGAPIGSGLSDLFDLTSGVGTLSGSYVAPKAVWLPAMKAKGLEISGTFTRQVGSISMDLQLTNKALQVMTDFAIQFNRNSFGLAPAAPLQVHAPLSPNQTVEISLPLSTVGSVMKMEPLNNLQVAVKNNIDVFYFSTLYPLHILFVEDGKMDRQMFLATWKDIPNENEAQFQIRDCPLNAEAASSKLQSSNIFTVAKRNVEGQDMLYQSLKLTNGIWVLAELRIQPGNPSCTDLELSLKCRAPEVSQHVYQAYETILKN
Histone H1.2, sequence (P16403 whole entry): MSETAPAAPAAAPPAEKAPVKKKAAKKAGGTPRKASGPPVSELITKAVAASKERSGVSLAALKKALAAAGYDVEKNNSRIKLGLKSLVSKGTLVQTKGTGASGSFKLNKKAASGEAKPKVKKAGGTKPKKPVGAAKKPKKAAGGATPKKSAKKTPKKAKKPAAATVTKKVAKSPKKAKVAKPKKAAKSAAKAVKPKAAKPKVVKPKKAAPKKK

Histone H3.2, Q71DI3
listed as a hit (Histone H2B type 1-L): yes | listed as a hit (Histone H2B type 1-M): yes

Histone H1.4, P10412
listed as a hit (Histone H1.2): yes | listed as a hit [1]: yes | listed as a hit [2]: yes | listed as a hit [3]: yes

Small ribosomal subunit protein eS6, P62754
listed as a hit [4]: yes

Actin-related protein 2, P61161
listed as a hit [5]: yes | listed as a hit [6]: yes

Actin-related protein 3, Q99JY9
listed as a hit [5]: yes

Large ribosomal subunit protein bL32m, Q9BYC8
listed as a hit [7]: yes

Actin-related protein 3B, Q641P0
listed as a hit [5]: yes

Large ribosomal subunit protein uL3, P39023
listed as a hit [8]: yes

Large ribosomal subunit protein eL43, P61513
listed as a hit [9]: yes

Ubiquitin-ribosomal protein eS31 fusion protein, P62979
listed as a hit (Actin, cytoplasmic 2): yes | listed as a hit (Epsin-1): yes | listed as a hit [10]: yes

Large ribosomal subunit protein uL5, P62913
listed as a hit [11]: yes

Histone H2A type 1-C, Q93077
listed as a hit (Histone H2A type 1-J): yes

Large ribosomal subunit protein eL31, P62900
listed as a hit [12]: yes

AP-2 complex subunit sigma, P53680
listed as a hit [13]: yes | listed as a hit [14]: yes

Histone H2A type 1-J, Q99878
listed as a hit (Histone H2B type 1-L): yes | listed as a hit (Histone H2B type 1-M): yes

Histone H4, P62805
listed as a hit (Histone H2B type 1-M): yes

Histone H2B type 1-C/E/F/G/I, P62807
listed as a hit (Histone H2B type 1-L): yes | listed as a hit (Histone H2B type 1-M): yes

Alpha-synuclein, O55042
listed as a hit (Beta-synuclein): yes

Large ribosomal subunit protein eL34, P49207
listed as a hit [15]: yes | listed as a hit [9]: yes

AP-2 complex subunit sigma, P62743
listed as a hit [16]: yes

Actin-related protein 2/3 complex subunit 4, P59999
listed as a hit [17]: yes | listed as a hit [18]: yes

Large ribosomal subunit protein uL14, P62829
listed as a hit (Histone H2A type 1-J): yes

Large ribosomal subunit protein uL10m, Q7Z7H8
listed as a hit [19]: yes
